Assay outcomes deposited in PubChem BioAssay by National Center for Advancing Translational Sciences (NCATS).
a7 integrin act – integrin-mediated muscular dystrophy alleviation activation | alpha7betagal myoblasts, beta-gal FDG fluorescence, 48 h | Potency, µM (top dose mostly 38.3 µM), hits mostly activators | actives 0.064% (n = 350,000); further: nearly all actives have a fitted effect of over 60% in size
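alpha7betagal+/- myoblasts (passage 13, 250/well) treated 48 h at 37C with compounds at 1:260 dilution of DMSO stock. Lysed, then beta-galactosidase activity read as FDG fluorescence (ex 480/em 540) after 30 min, with pre-read for autofluorescence.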
GLP-1R agonist – agonists of human GLP-1 receptor. HEK293 GLP-1R CRE-luciferase, luminescence, 4-6 h; cells express a hypersensitive GLP-1R form. P43220. AID 624172. actives 0.007% (n = 380,000). Potency, µM (series often up to 45.6 µM), usual class: activators
Target sequence (P43220 whole entry, looked up): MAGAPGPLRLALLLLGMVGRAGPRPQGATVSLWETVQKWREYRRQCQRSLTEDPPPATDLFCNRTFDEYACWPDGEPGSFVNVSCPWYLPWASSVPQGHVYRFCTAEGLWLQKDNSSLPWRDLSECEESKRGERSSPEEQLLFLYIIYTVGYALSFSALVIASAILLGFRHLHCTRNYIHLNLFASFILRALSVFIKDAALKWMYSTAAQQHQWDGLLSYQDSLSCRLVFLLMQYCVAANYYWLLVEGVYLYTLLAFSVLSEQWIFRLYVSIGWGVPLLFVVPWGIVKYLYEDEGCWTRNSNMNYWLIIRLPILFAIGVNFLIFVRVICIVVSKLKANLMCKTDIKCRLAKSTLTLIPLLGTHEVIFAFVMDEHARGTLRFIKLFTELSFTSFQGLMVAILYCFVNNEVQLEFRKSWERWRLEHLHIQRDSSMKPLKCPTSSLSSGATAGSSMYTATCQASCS
GLP1R inv ag – GLP-1 receptor (human) inverse agonism. actives 1.6% (n = 410,000). Potency, µM (highest dose often 38.3 µM), usual class: inhibitors. HEK293 GLP-1R CRE-luciferase, luminescence, 24 h; GLP-1R form is constitutively active; further: nearly all actives have a fitted effect of over 55% in size
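Inverse agonists were sought by their lowering of basal cAMP reporter luciferase output in HEK293 cells stably carrying constitutively active human GLP-1R, after 24 h compound treatment.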
BRCA1 expr up – increases BRCA1 expression; MCF7-BRCA1-FFLuc reporter, luminescence, 48 h; response scale: scaled: vehicle 0%, 10 µM genistein 100%; Potency, µM (titrated, usually from 46.1 µM), usual class: activators; actives 1.1% (n = 380,000); AID 624202; further: nearly all actives have a fitted effect of over 80% in size
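Using MCF7 cells harboring a BRCA1 firefly luciferase reporter, plated 2 h before compound pinning, the screen measured luminescence after 48 h incubation. Responses were normalized to DMSO and 10 microM genistein, then fitted for concentration-effect.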
HEK293 tox – cytotoxic in the GLP-1 receptor inverse agonist counter-screen | AID 624418 | HEK293 cAMP-luciferase reporter cells, luminescence, 24 h | Potency, µM (top dose mostly 38.3 µM), usual class: inhibitors | actives 0.13% (n = 410,000);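 further: loss of luciferase light is scored as toxicity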
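To flag toxic compounds, the library was rerun on cells for 24 hr at 37 deg C and 5% CO2. Viability-linked luminescence was captured 12 min after adding luciferase detection reagent.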
A number is an active result; [ ] = remark or other dose. Hits are enriched below; roughly 2.7% of the tested compounds scored in any of these assays. The call rests on the fitted dose curve; in most records, active means well fitted curve in the direction sought with a large enough effect; inconclusive means small, poorly fitted or top-dose-only effect, or another doubt; inactive means no such curve, though single readings can be large; an effect the other way counts as inactive or inconclusive.

`COC(=O)c1ccc(COc2cccc(C)c2C)cc1` gave a7 integrin act inactive, GLP-1R agonist inactive, GLP1R inv ag inactive[7.66 µM], BRCA1 expr up 10µM and HEK293 tox inactive[7.66 µM].
COc1ccc(OCC(=O)N2c3ccc(C)cc3C3CN(C)CCC32)cc1 (configuration not stated) was read as a7 integrin act inactive, GLP-1R agonist inactive, GLP1R inv ag inactive, BRCA1 expr up inactive and HEK293 tox inactive.
Cc1ccc(NC(=O)Cn2nnc(-c3nc(-c4ccncc4)no3)c2N)cc1 was read as GLP1R inv ag inactive and HEK293 tox inactive.
N#CCCN1CCN(C(=S)c2ccc(-c3cccc(Cl)c3)o2)CC1 was read as a7 integrin act inactive, GLP-1R agonist inactive, GLP1R inv ag inconclusive, BRCA1 expr up 10µM and HEK293 tox inactive.
O=C(CSc1nnc(-c2ccc(Br)cc2)n1C1CCCCC1)N1CCCC1 was read as a7 integrin act inactive, GLP-1R agonist inactive, GLP1R inv ag inactive, BRCA1 expr up inactive and HEK293 tox inactive.
O=C(/C=C/Nc1ccccc1)c1ccc(Cl)cc1Cl was read as a7 integrin act inactive, GLP-1R agonist inactive, GLP1R inv ag 11µM, BRCA1 expr up inconclusive and HEK293 tox inactive.
For COc1ccc(C(C(=O)NCc2ccccc2)N(C(=O)Cn2nnc3ccccc32)c2cccc(OC)c2)cc1 (configuration not stated) the results were GLP1R inv ag inactive and HEK293 tox inactive.
Screening CCOc1ccc2nc(NC(=O)C(CC)Sc3nc(C)cc(=O)[nH]3)sc2c1 (configuration not stated) returned a7 integrin act inactive, GLP-1R agonist inactive, GLP1R inv ag inactive, BRCA1 expr up 5.6µM and HEK293 tox inactive.
CCOC(=O)N/N=C\c1cccc(OC)c1OC/C=C/c1ccccc1 was read as a7 integrin act inactive, GLP-1R agonist inactive, GLP1R inv ag inconclusive, BRCA1 expr up inactive and HEK293 tox inactive.
For N/C(=N\OC(=O)c1ccc(Br)cc1)c1ccncc1 the results were a7 integrin act inconclusive, GLP-1R agonist inactive, GLP1R inv ag inactive, BRCA1 expr up 3.98µM and HEK293 tox inactive.
CCN1C(=O)c2ccccc2Sc2ccc(NC(=O)c3ccc(C)c(F)c3)cc21 was read as GLP1R inv ag inactive and HEK293 tox inactive.
Screening COc1c(C)cccc1C(=O)Nc1ccc(CN2CCOCC2)cc1 returned a7 integrin act inconclusive, GLP-1R agonist inactive, GLP1R inv ag inactive, BRCA1 expr up 2.5µM and HEK293 tox inactive.
For CN(C(=O)CSc1nc2ccc(NC(=O)c3ccc(F)cc3)cc2s1)c1ccccc1 the results were GLP1R inv ag inconclusive, BRCA1 expr up inactive and HEK293 tox inactive.
Cn1c(SCc2ccc(F)cc2)nnc1-c1ccccn1 was read as a7 integrin act inactive[7.66 µM], GLP-1R agonist inactive, GLP1R inv ag inactive, BRCA1 expr up 4.47µM and HEK293 tox inactive.
For O=C(Nc1ccc(Cl)cc1)C1=Cc2cc(Cl)ccc2OC1 the results were a7 integrin act inconclusive, GLP-1R agonist inactive, GLP1R inv ag inactive, BRCA1 expr up inactive and HEK293 tox inactive.
`CN1C(=S)N(c2cccnc2)C(=O)/C1=C\c1ccc(N(C)C)cc1` gave a7 integrin act inactive, GLP-1R agonist inactive, GLP1R inv ag inconclusive, BRCA1 expr up inactive and HEK293 tox 10µM.
For CCCOC(=O)c1ccc(Oc2c(-c3ccc(OC)cc3O)n[nH]c2C)cc1 the results were a7 integrin act inactive, GLP-1R agonist inactive, GLP1R inv ag 8.9µM, BRCA1 expr up inactive and HEK293 tox inconclusive.
Screening Cc1ccccc1C(=O)Nc1cccc(C(=O)OCc2cc(=O)n3nc(C4CC4)sc3n2)c1 returned GLP1R inv ag inactive and HEK293 tox inactive.
Screening S=C1Nc2ccccc2CS1 returned a7 integrin act inactive, GLP-1R agonist inactive, GLP1R inv ag inconclusive, BRCA1 expr up inactive and HEK293 tox inconclusive.
`CCC1CCCCN1C(=O)Cn1c(=O)n(-c2ccc(Cl)c(Cl)c2)c(=O)c2c(C)c(C(=O)N(C)C)sc21` (configuration not stated) gave GLP1R inv ag inactive and HEK293 tox inactive.
For COc1ccccc1/C=C1\C=Cc2ccccc21 the results were BRCA1 expr up inactive.
Screening CCc1ccccc1NC(=O)c1ccc2[nH]c(C)c(C)c2c1 returned GLP1R inv ag inactive, BRCA1 expr up 8.9µM and HEK293 tox inactive.
Screening CC(C)CCC(O)(c1ccccc1)C(CN1CCOCC1)c1ccccc1 (configuration not stated) returned a7 integrin act inactive, GLP-1R agonist inactive, GLP1R inv ag inconclusive, BRCA1 expr up inactive and HEK293 tox inactive.
`COc1ccc(-n2c(SCC(=O)Nc3ccc4c(c3)OCO4)nc3c([nH]c4ccccc43)c2=O)cc1` gave GLP-1R agonist inactive, GLP1R inv ag inactive, BRCA1 expr up inactive and HEK293 tox inactive.
For COc1ccc2sc(NC(C)=O)nc2c1 the results were a7 integrin act inactive, GLP-1R agonist inactive, GLP1R inv ag inactive, BRCA1 expr up inconclusive and HEK293 tox inactive.
For CC(C)(C)C(=O)NCCc1nc2ccccc2n1CCCCOc1ccc(Cl)cc1 the results were GLP1R inv ag 10µM and HEK293 tox inactive.
For Cc1ccc(SCc2cn3cc(Cl)ccc3n2)cc1 the results were a7 integrin act inactive, GLP-1R agonist inactive, GLP1R inv ag inconclusive, BRCA1 expr up 10µM and HEK293 tox inactive.
For O=C(CCc1ccccc1)Nc1cccc(NC(=O)CCc2ccccc2)c1 the results were a7 integrin act inactive[7.66 µM], GLP-1R agonist inactive, GLP1R inv ag inactive, BRCA1 expr up inactive and HEK293 tox inactive.
Cc1ccc(C(=O)NC(=C(Cl)Cl)S(=O)(=O)c2ccc(C)cc2)cc1 was read as a7 integrin act inactive, GLP-1R agonist inactive, GLP1R inv ag inconclusive, BRCA1 expr up inactive and HEK293 tox inconclusive.
`COc1ccc(-n2c(C)nn(CCOc3ccccc3)c2=O)cc1` gave a7 integrin act inactive, GLP-1R agonist inactive, GLP1R inv ag inactive, BRCA1 expr up 10µM and HEK293 tox inactive.
C[C@H](CO)N1C[C@H](C)[C@@H](CN(C)S(=O)(=O)c2ccc(F)cc2)Oc2c(NC(=O)Nc3ccc(C(F)(F)F)cc3)cccc2C1=O was read as a7 integrin act inactive, GLP-1R agonist inactive, GLP1R inv ag inconclusive, BRCA1 expr up inactive and HEK293 tox inactive.
`Cc1cc(/C=C/c2c(C)cnc3ccccc23)ccc1N(C)C` gave BRCA1 expr up inactive.
